Results filed as inconclusive are left out. Unmarked numbers belong to inactive results. The source made the active and inactive calls. The call rests on the fitted dose curve; in most records, active means well fitted cell-killing curve with a large enough effect; inconclusive means small, poorly fitted or top-dose-only effect; inactive means flat fitted curve, though single readings scatter.
Experiment: qHTS of pediatric cancer cell lines to identify multiple opportunities for drug repurposing: Primary screen for TC32 cells (AID 1347089); further: nearly all actives have a fitted effect of over 60% in size
Conditions: TC32 Ewing sarcoma viability, CellTiter-Glo luminescence, 48 h; series mostly up to 45.8 µM; activity change, negative = cytotoxic: at the top concentration
Text: Drug repurposing or repositioning has been offered as a strategy for drug development in oncology programs. This approach has special potential for childhood cancers and other rare or orphan diseases, where the expected return on new drug development has been a disincentive to pharmaceuticals.
In this project we exploit the poly-pharmacology of drugs to discover new indications via phenotypic screening of a panel of 19 well-characterized cell lines derived from solid tumors seen in children and adolescents. The goal is to identify approved drugs with previously unrecognized anticancer properties that has the potential to reveal new mechanisms and biological processes involved in carcinogenesis or drug resistance. We employed a titration-based paradigm (quantitative high-throughput screening or qHTS), where all compounds were tested at multiple concentrations for their effect on cell viability. Concentration-response curves (CRCs) were derived directly from the primary screen, and both potency and efficacy values were used to identify compounds with robust bioactivity profiles. We screened the NIH Chemical Genomics Center (NCGC) Pharmaceutical Collection (NPC) and Mechanism Interrogation Plate (MIPE) small molecule collections of approved and investigational compounds against these cell lines; and measured metabolically active cells after 48 hours of compound treatment as a proxy for cell viability.
Assay Submitter: Nathalia J. Martinez, National Center for Advancing Translational Sciences, National Institutes of Health, Rockville, MD, USA; email: natalia.martinez@nih.gov
[1] Shen, M et al. Quantitative high-throughput phenotypic screening of pediatric cancer cell lines identifies multiple opportunities for drug repurposing. Oncotarget 2017 Dec 19;9(4):4758-4772. PMID 29435139.
The cells were obtained from University of North Carolina (UNC), Pediatric Preclinical Testing Program (PPT), and Coriell Institute (CI).
qHTS cell viability assay:
Cells were assayed in growth media at a density of 500-1,000 cells/well. Five microliters of cells were dispensed into 1,536-well, white, solid-bottom, TC-treated plates (Greiner Bio One) using a multidrop dispenser and incubated at 37 degrees C, 5% CO2, under a humidified atmosphere for 5 hours. Twenty-three nanoliters of compounds and controls (neutral control DMSO or positive control bortezomib at final concentration of 2.3 uM) were subsequently transferred by Kalypsys pintool. For primary screens, the MIPE collection was tested at 11-point dilutions (final concentrations range from 0.78 nM to 46 µM) and the NPC collection at 8-point dilutions (final concentrations range from 0.59 nM to 46 µM). Compounds tested in follow-up screens were assayed at 11-point dilutions. Cells were incubated for 48 hours, followed by addition of 3 uL of CellTiter-Glo (Promega). After a 15min incubation at room temperature, samples were analyzed for luminescence intensity using a ViewLux High-throughput CCD imager equipped with clear filters.
On the % scale 0 is the no-effect control and ±100 the full control effect; potency means the concentration at half of the fitted maximal effect.

| SMILES | activity change, negative = cytotoxic | Potency |
| --- | --- | --- |
| CCO[C@@H]1O[C@H](C(COCc2ccccc2)OCc2ccccc2)[C@H](OCc2ccccc2)[C@H]1O (stereo not given in full) | 7.38% | – |
| CC(=O)NCCCCCC(=O)O | -0.163% | – |
| C=C[C@H]1CN2CC[C@H]1C[C@H]2[C@H](O)c1ccnc2ccc(OC)cc12 | 5.46% | – |
| CN(C)CCN1C(=O)c2ccccc2N(C)c2ccccc21 | -5.97% | – |
| CC(C)CCCC(C)N (stereo not given) | 4.31% | – |
| CCCCC(CC)COC(=O)/C=C/c1ccc(OC)cc1 (stereo not given) | -8.73% | – |
| CC(C)(C)NCC(O)COc1cccc2c1C[C@H](O)[C@H](O)C2 (stereo not given in full) | 6.12% | – |
| CCN[C@@H]1C[C@H](N)[C@@H](OC2OC(CN)=CCC2N)[C@H](O)[C@H]1O[C@H]1OC[C@](C)(O)[C@H](NC)[C@H]1O (stereo not given in full) | 2.31% [at 0.594 µM] | – |
| CCOc1ccccc1OCCN[C@H](C)Cc1ccc(OC)c(S(N)(=O)=O)c1 | 11.5% | – |
| O=C(CCN1CCN2CCCC2C1)N1c2ccccc2Sc2ccc(Cl)cc21 (stereo not given) | -10.3% [at 16 µM] | – |
| O=C(O)C(Cc1cc(I)c(O)c(I)c1)c1ccccc1 (stereo not given) | -6.67% | – |
| OCCOCCN1CCN(C2=Nc3ccccc3Sc3ccccc32)CC1 | -0.63% | – |
| CCOCCn1c(N2CCCN(C)CC2)nc2ccccc21 | -9.81% | – |
| Cc1ncc(CO)c(C=O)c1O | 8.09% | – |
| Cc1nc(-c2ccc(Cl)cc2)oc1COC(C)(C)C(=O)O | 7.79% | – |
| CCC(Cc1c(I)cc(I)c(N)c1I)C(=O)O (stereo not given) | 0.479% | – |
| CC(=O)O[C@]1(C(C)=O)CC[C@H]2[C@@H]3C=C(C)C4=CC(=O)CC[C@]4(C)[C@H]3CC[C@@]21C | 8.64% | – |
| CCCCc1cc2ccccc2c(OCCN(C)C)n1 | -12.4% | – |
| CCNC(=O)NCc1cccc(Cl)c1 | 4.75% | – |
| N=C(N)N1CCc2ccccc2C1 | 1.67% [at 4.81 µM] | – |

| SMILES | activity change, negative = cytotoxic | Potency |
| --- | --- | --- |
| OC[C@H]1O[C@@H]2O[C@H]3[C@H](O)[C@@H](O)[C@@H](O[C@H]4[C@H](O)[C@@H](O)[C@@H](O[C@H]5[C@H](O)[C@@H](O)[C@@H](O[C@H]6[C@H](O)[C@@H](O)[C@@H](O[C@H]7[C@H](O)[C@@H](O)[C@@H](O[C@H]8[C@H](O)[C@@H](O)[C@@H](O[C@H]1[C@H](O)[C@H]2O)O[C@@H]8CO)O[C@@H]7CO)O[C@@H]6CO)O[C@@H]5CO)O[C@@H]4CO)O[C@@H]3CO | 12.7% | – |
| CCCCCCCCCCCCCCC[C@H](O)[C@@H](N)CO | 8.9% | – |
| Cl/C(=C\n1cncn1)c1ccc(Cl)cc1Cl | 21.1% | – |
| CC1(COc2ccc(CC3SC(=O)NC3=O)cc2)CCCCC1 (stereo not given) | -5.85% | – |
| CC(=O)O[C@]1(C(C)=O)CC[C@H]2[C@@H]3C=C(Cl)C4=CC(=O)CC[C@]4(C)[C@H]3CC[C@@]21C | 12.2% | – |
| CCCCC(CC)COC(=O)c1ccc(N(C)C)cc1 (stereo not given) | 11.5% | – |
| COc1cc(NS(=O)(=O)c2ccc(N)cc2)ncn1 | 1.19% | – |
| CC1(C)OC[C@@H]2O[C@@]3(C(=O)O)OC(C)(C)O[C@H]3[C@@H]2O1 | 17.9% | – |
| COc1cc(C(=O)NCc2ccc(OCCN(C)C)cc2)cc(OC)c1OC | 0.928% | – |
| CC(=O)Nc1ccc(CC(=O)O)cc1 | 9.49% | – |
| CCOc1ccc(NC(C)=O)cc1 | -5.9% | – |
| N#CCC(=O)NN | 17.1% | – |
| CCOc1cc(OCC)c(C(=O)CCC(=O)O)cc1OCC | 7.48% | – |
| C[N+]1(C)CCC(=C(c2ccccc2)c2ccccc2)CC1 | 5.02% | – |
| CCN(CC)CCNC(=O)COc1ccc(OC)cc1 | 0.179% | – |
| C[C@@H](O)[C@H]1C(=O)N2C(C(=O)O)=C([C@H]3CCCO3)S[C@H]12 | 9.54% | – |
| O=C(O)CCc1nc2ccccc2[nH]1 | 13.2% | – |
| Nc1nc(Cl)nc2c1ncn2[C@@H]1O[C@H](CO)[C@@H](O)[C@@H]1F | – | 0.264 µM (active) |
| CNCCc1ccccn1 | 16% | – |
| COc1ccc(-c2cc(C(F)F)nn2-c2ccc(S(N)(=O)=O)cc2)cc1F | 16.7% | – |

Reference: PubChem BioAssay (NCATS)
